Experimental data taken from PubChem BioAssay AID620 (Sanford-Burnham Center for Chemical Genomics, 2007).
Screen size: about 87,000 compounds; about 360 (0.41%) were called active. The sample holds actives, similar compounds and a random draw of the others, so the mix is not that of the screen. Rule as the data show it: active = cytotoxicity above about 50%; inactive = the rest.

Test: HT1080 cell viability loss – fluorescence readout (AID 620);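 also: cells exposed to compound overnight then 4 h with Alamar Blue; 0% = vehicle DMSO and 100% = killing control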
Conditions: at 10 µM, hits give high values

Row | Compound | cytotoxicity
1 | Cc1cc(NC(=O)COc2ccccc2)n(-c2ccccc2)n1 | 7.7% (inactive)
2 | CN1CC2=Cc3ccccc3OC23Oc2ccccc2C=C3C1 | 51.7% (active)
3 | COC(=O)c1ccc2c(c1)C(C)(C)C(/C=C/c1ccc(OC)c(OC)c1OC)=[N+]2C | 64.8% (active)
4 | Cc1nc2nc(SCC(=O)NCc3ccco3)nn2c(C)c1Cc1c(F)cccc1Cl | -13.6% (inactive)
5 | COc1ccc(C(C)=O)cc1COC(=O)c1c(C)noc1C | 14% (inactive)
6 | COc1ccc2[nH]c(=O)c(C(c3nnnn3C3CCCC3)N3CCN(Cc4ccc5c(c4)OCO5)CC3)cc2c1 (stereo unspecified) | -0.4% (inactive)
7 | COc1ccc([C@H]2[C@@H](C#N)[C@H](C#N)N3CCCN23)cc1 | 5.9% (inactive)
8 | CCC(=O)NCC(c1cccs1)N1CCOCC1 (stereo unspecified) | -3.1% (inactive)
9 | CN(C)CC(C(=O)c1ccccc1)c1ccccc1 (stereo unspecified) | 57.7% (active)
10 | CCCCOc1ccccc1NC(=O)Cn1c(-c2nonc2N)nc2ccccc21 | 24.5% (inactive)
11 | c1ccc(CSc2ncccn2)cc1 | 4.3% (inactive)
12 | Cc1ccccc1NS(=O)(=O)c1cc(S(C)(=O)=O)ccc1Cl | -10.1% (inactive)
13 | CCOc1ccc(N2C(=O)CSC23CCCCC3)cc1 | -10.8% (inactive)
14 | COc1cccc2c1C(=O)c1c(O)c3c(c(O)c1C2=O)C[C@@](O)(C(=O)CO)C[C@@H]3O[C@H]1C[C@H](N)[C@H](O)[C@H](C)O1 | 53.8% (active)
15 | Cn1cc(Cl)c(C(=O)N/N=C/c2ccc(OS(=O)(=O)c3ccccc3)cc2)n1 | 6.3% (inactive)
16 | COc1ccc(C2C(C#N)=C(N)Oc3cc(O)ccc32)cc1OC (stereo unspecified) | -13.3% (inactive)
17 | O=C(O)c1ccccc1C(=O)N1CCN(c2cccc(Cl)c2)CC1 | 8.7% (inactive)
18 | COc1cc(C2C(C#N)=C(N)Oc3cc(C)oc(=O)c32)cc2c1OCO2 (stereo unspecified) | -1.5% (inactive)
19 | CCOC(=O)c1cn(CC(=O)Nc2ccc(C)cc2)nn1 | -1.5% (inactive)
20 | CC1=CC(C)(C)Nc2ccc(OC(=O)c3ccco3)cc21 | 59.2% (active)
21 | Cc1[nH]nc2c1C(C(C)C)C(C#N)=C(N)O2 (stereo unspecified) | 11.3% (inactive)
22 | O=C(CN1CCc2ccccc2C1)Nc1ccccc1N1CCCCCC1 | -18.8% (inactive)
23 | Cc1ccc(C)c(NC2=NC3(CCCCC3)N=C(N)N2)c1 | 4.3% (inactive)
24 | CCOC(=O)c1c(C)[nH]c(C(=O)COC(=O)CNC(=O)C2CCCCC2)c1C | 0.3% (inactive)
25 | N=c1n(CCOc2ccccc2)c2ccccc2n1CCN1CCOCC1 | 6.2% (inactive)
26 | Cc1cc(C)n(-c2nc3ccccc3nc2N2CCOCC2)n1 | -0.9% (inactive)

Row | Compound | cytotoxicity
27 | CC(CN1CCOCC1)C(=O)c1ccccc1 (stereo unspecified) | -9.8% (inactive)
28 | COc1ccc(-n2nnnc2-c2ccccc2)cc1 | 58.8% (active)
29 | N#CC1=C(N)Oc2cc3ccccc3cc2C1c1cccs1 (stereo unspecified) | -2.7% (inactive)
30 | Nc1ccc(C(=O)N2CCCC2)cc1 | 13% (inactive)
31 | COc1ccc(C(=O)C(CN2CCOCC2)c2ccccc2)cc1 (stereo unspecified) | 27% (inactive)
32 | Cc1oc2cc(O)cc(C)c2c(=O)c1-c1cnn(-c2ccccc2)c1 | 33.9% (inactive)
33 | COC(=O)C1=C(C)C(c2ccc(OC)cc2OC)NC(=O)N1 (stereo unspecified) | 2.9% (inactive)
34 | CCOC(=O)c1[nH]c(C)c(C(=O)Nc2ccc(C)cc2C)c1C | 52.7% (active)
35 | COc1ccc(O)c(C(=O)c2cc(C#N)c(=O)n(CCN3CCOCC3)c2)c1 | 7% (inactive)
36 | Clc1ccccc1-c1nnc2sc(-c3ccncc3)nn12 | -1.3% (inactive)
37 | CCOC(=O)c1[nH]c(C)c(C(=O)Nc2ccc(F)cc2)c1C | -9.3% (inactive)
38 | O=C1C(=O)c2ccc(-c3ccccc3)cc2-c2ccccc21 | 47.5% (inactive)
39 | COc1cccc(C2C(C(N)=O)=C(C)Nc3nc(CCCO)nn32)c1OC (stereo unspecified) | 1% (inactive)
40 | CN(C)CC(=O)c1c[nH]c2ccccc12 | -5.2% (inactive)
41 | COC(=O)CN(Cc1ccco1)S(=O)(=O)c1ccccc1 | 1.2% (inactive)
42 | Cc1ccc(Nc2cc(C)nn2-c2nc(C)cc(C)n2)cc1 | -13.7% (inactive)
43 | Cc1nc2ccccc2n1-c1nc(-c2ccco2)cc(C(F)(F)F)n1 | 65.2% (active)
44 | CCOCCCn1c(SCC(=O)Nc2ccc(C(N)=O)cc2)nc2ccccc2c1=O | -6% (inactive)
45 | CCCCn1c(N)c(N(CC)C(=O)c2ccc3c(c2)S(=O)(=O)c2ccccc2C3=O)c(=O)[nH]c1=O | -1.2% (inactive)
46 | CN(C)c1ccc2c(c1)OC(N)=C(C#N)C2c1cccc(F)c1 (stereo unspecified) | 56% (active)
47 | COc1ccc(-c2nc3ccccc3s2)cc1O | -4% (inactive)
48 | Cc1cccc(N2CCN(C(=O)c3ccc(Cl)c(S(=O)(=O)NCc4ccco4)c3)CC2)c1C | 26.2% (inactive)
49 | N#CCCCSc1nnc(-c2ccccn2)o1 | 0.3% (inactive)
50 | COC(=O)Nc1nc2ccc(Sc3ccccc3)cc2[nH]1 | 62.2% (active)
51 | O=C(OCn1ncc(Br)c(Br)c1=O)c1ccccc1Cl | 40% (inactive)
